Measurements reported in PubChem BioAssay (NCI).
Compounds without any hit were thinned out: in the full panel of roughly 83,000, 20% have a hit.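 Plates (96-well) were seeded with cells, treated with compound at one concentration, and incubated for 48 hours before percent growth was determined.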 Activity calls are given as the source filed them. How the source made its calls: active means growth percent below 10; inactive means the rest.

test system: MCF7 breast; experiment: NCI-60 one-dose screen, 48 h (100 = growth as untreated, 0 = no growth, -100 = all killed); settings: 10 µM unless noted

SMILES | growth
CC1CC2Oc3ccc(Cl)cc3C(=O)N2O1 (stereo unspecified) | 112% (inactive)
COc1cccc(C(=O)NCCNc2cc(-c3cn(-c4ccccc4)nc3-c3cccc(OC)c3)ccn2)c1 | 56.7% (inactive)
CN(C)c1ccc(-c2ccc3[nH]c(=O)nc(-c4ccccc4)c3c2)cn1 | 25.9% (inactive)
CCN(CC)CCCCCCNc1cc(OC)c(Cl)c2cccnc12 | 66.7% (inactive)
NC(=N\N=C/c1ccccc1[N+](=O)[O-])/C(N)=N\N=C/c1ccccc1[N+](=O)[O-] | 105% (inactive)
C[n+]1cc2cc(C(N)=O)[nH]c3c(=N)c(Cl)c(N)c1c23 | 35.8% (inactive)
COc1ccc(C2=Nc3c(N)ncnc3NC(c3ccc4c(c3)OCO4)C2)cc1 (stereo unspecified) | 76.1% (inactive)
CCN(CC)CCN1C(=O)c2c(c(C)c3c(oc4cc(O)ccc43)c2C)C1=O | 3.63% (active)
O=C(Nc1ccccc1Cl)Oc1ccc(-c2ccccc2)cc1 | 110% (inactive)
O=C1/C(=C/c2ccc(F)cc2)C=C(c2ccccc2)N1CCc1ccccc1 | 50.4% (inactive)
Cc1cc(Cl)ccc1Nc1nc(C(F)(F)F)ccc1C(=O)N/N=C/c1ccc(N(C)C)cc1 | 10.1% (inactive)
CCN1CCN(c2cc(C)nc(NCc3cc(Nc4ccnc5cc(Cl)ccc45)ccc3F)n2)CC1 | 6.99% (active)
CCN(CC)CCN1CC(O)=C(c2nc(-c3ccc(Cl)cc3)cs2)C1=N | 10.1% (inactive)
CC(=O)n1c(-c2ccc(Cl)cc2)nc2c(c1=O)C(c1ccc(Cl)cc1)c1sc3c(Cl)cccc3c1O2 (stereo unspecified) | 5.59% (active)
CCN(CC)CCn1nc2c3c(cccc3c1=O)-c1ccccc1-2 | 4.36% (active)
Cc1cc(Cl)nc(NCc2cc(Nc3ccnc4cc(Cl)ccc34)ccc2F)n1 | 17.4% (inactive)
O=C(NCCCNc1cc(-c2cn(-c3ccccc3)nc2-c2cccc(O)c2)ccn1)c1ccccc1 | 23% (inactive)
COc1ccc(-c2cc(-c3cc(OC)ccc3OC)nc(SCC(=O)c3ccccc3)c2C#N)cc1 | 98.3% (inactive)
Nc1cc2c3c(cccc3c1)C(=O)N(CCN1CCCC1)C2=O | 6.93% (active)

SMILES | growth
COc1ccc(-c2csc(C3=C(O)CN(CCCN4CCCC4=O)C3=N)n2)cc1OC | 109% (inactive)
CCCCn1c(=O)c2c(nc(NCCc3ccc(O)c(O)c3)n2CCC)n(CCCC)c1=O | 65% (inactive)
N#C/C(=C/C=C/c1cccc(Cl)c1)S(=O)c1ccccc1 (stereo unspecified) | -52.5% (active)
O=C1OC(c2nc3ccccc3s2)=C/C1=C\c1ccc(O)cc1 | 100% (inactive)
CC/C=C\CCC/C=C1/C(=O)C=C[C@@H]1C/C=C\CCCC(=O)O | 20.2% (inactive)
CC(=O)C(C)Cc1cc2c(cc1C)C(C)(C)CCC2(C)C (stereo unspecified) | 91.8% (inactive)
O=[N+]([O-])c1ccc(C2CC(c3ccccc3)=Nc3ccccc3S2)cc1 (stereo unspecified) | 32.6% (inactive)
COc1ccc(-c2nc3c(c(=O)n2C(C)=O)C(c2ccc(Cl)cc2)c2sc4c(Cl)cccc4c2O3)cc1 (stereo unspecified) | 4.61% (active)
FC(F)(F)c1cc(Nc2ccc3cc(OCCCN4CCOCC4)ccc3n2)ccc1Cl | 6.85% (active)
CC(C)CCC[C@@H](C)[C@H]1CC[C@H]2[C@@H](Nc3ccc(O)cc3)CCC[C@]12C | 56.1% (inactive)
O=C(N/N=C/c1ccncc1)c1ccc(C(F)(F)F)nc1Nc1cccc(C(F)(F)F)c1 | -14.5% (active)
COC(=O)[C@]12CC[C@@H](C)[C@H](C)[C@@H]1C1=CC[C@@H]3[C@@]4(C)C(C=O)=C[C@@](C)(COC(C)=O)[C@@H]4C(=O)C[C@@]3(C)[C@]1(C)CC2 | 22.7% (inactive)
O=C(Nc1ccccc1)Nc1cccc(Oc2nnc(Cl)c3ccccc23)c1 | -4.15% (active)
N#Cc1c(-c2ccccc2)cc(-c2ccc(Nc3nc(Nc4ccc(F)cc4)nc(Nc4ccc(F)cc4)n3)cc2)nc1N | 84.3% (inactive)
CCn1c(C)nc2cc(C(N)=O)ccc21 | 91.5% (inactive)
O=C(/C=C/c1ccco1)c1ccc(Nc2nc(Nc3ccc(F)cc3)nc(Nc3ccc(Cl)cc3)n2)cc1 | 33.4% (inactive)
CC/C=C\C[C@H](O)C/C=C1/C(=O)C=C[C@@H]1C/C=C\CCCC(=O)OC | 4.43% (active)
N#Cc1c(-c2cccc(Cl)c2)cc(-c2cccc(Cl)c2)[nH]c1=O | 53.8% (inactive)
O=C1CC(N2C(=O)/C(=C/C(Cl)=C\c3ccc([N+](=O)[O-])cc3)SC2=S)C(=O)N1c1ccc(O)cc1 (stereo unspecified) | -11.6% (active)

test system: HCT-116 colon; experiment: as above; settings: 10 µM unless noted

SMILES | growth
CC1CC2Oc3ccc(Cl)cc3C(=O)N2O1 (stereo unspecified) | 107% (inactive)
COc1cccc(C(=O)NCCNc2cc(-c3cn(-c4ccccc4)nc3-c3cccc(OC)c3)ccn2)c1 | 40.9% (inactive)
CN(C)c1ccc(-c2ccc3[nH]c(=O)nc(-c4ccccc4)c3c2)cn1 | 16.4% (inactive)
CCN(CC)CCCCCCNc1cc(OC)c(Cl)c2cccnc12 | 70.8% (inactive)
NC(=N\N=C/c1ccccc1[N+](=O)[O-])/C(N)=N\N=C/c1ccccc1[N+](=O)[O-] | 108% (inactive)
C[n+]1cc2cc(C(N)=O)[nH]c3c(=N)c(Cl)c(N)c1c23 | 6.54% (active)
COc1ccc(C2=Nc3c(N)ncnc3NC(c3ccc4c(c3)OCO4)C2)cc1 (stereo unspecified) | 74.2% (inactive)
CCN(CC)CCN1C(=O)c2c(c(C)c3c(oc4cc(O)ccc43)c2C)C1=O | -85% (active)
O=C(Nc1ccccc1Cl)Oc1ccc(-c2ccccc2)cc1 | 110% (inactive)
O=C1/C(=C/c2ccc(F)cc2)C=C(c2ccccc2)N1CCc1ccccc1 | 29.4% (inactive)
Cc1cc(Cl)ccc1Nc1nc(C(F)(F)F)ccc1C(=O)N/N=C/c1ccc(N(C)C)cc1 | 19.4% (inactive)
CCN1CCN(c2cc(C)nc(NCc3cc(Nc4ccnc5cc(Cl)ccc45)ccc3F)n2)CC1 | 11.8% (inactive)
CCN(CC)CCN1CC(O)=C(c2nc(-c3ccc(Cl)cc3)cs2)C1=N | 1.48% (active)
CC(=O)n1c(-c2ccc(Cl)cc2)nc2c(c1=O)C(c1ccc(Cl)cc1)c1sc3c(Cl)cccc3c1O2 (stereo unspecified) | -45.9% (active)
CCN(CC)CCn1nc2c3c(cccc3c1=O)-c1ccccc1-2 | 16.3% (inactive)
Cc1cc(Cl)nc(NCc2cc(Nc3ccnc4cc(Cl)ccc34)ccc2F)n1 | 23.7% (inactive)
O=C(NCCCNc1cc(-c2cn(-c3ccccc3)nc2-c2cccc(O)c2)ccn1)c1ccccc1 | 24.8% (inactive)
COc1ccc(-c2cc(-c3cc(OC)ccc3OC)nc(SCC(=O)c3ccccc3)c2C#N)cc1 | 88.5% (inactive)
Nc1cc2c3c(cccc3c1)C(=O)N(CCN1CCCC1)C2=O | 17.4% (inactive)

SMILES | growth
COc1ccc(-c2csc(C3=C(O)CN(CCCN4CCCC4=O)C3=N)n2)cc1OC | 88.7% (inactive)
CCCCn1c(=O)c2c(nc(NCCc3ccc(O)c(O)c3)n2CCC)n(CCCC)c1=O | 63.3% (inactive)
N#C/C(=C/C=C/c1cccc(Cl)c1)S(=O)c1ccccc1 (stereo unspecified) | -86.3% (active)
O=C1OC(c2nc3ccccc3s2)=C/C1=C\c1ccc(O)cc1 | 99.8% (inactive)
CC/C=C\CCC/C=C1/C(=O)C=C[C@@H]1C/C=C\CCCC(=O)O | -30.2% (active)
CC(=O)C(C)Cc1cc2c(cc1C)C(C)(C)CCC2(C)C (stereo unspecified) | 95.1% (inactive)
O=[N+]([O-])c1ccc(C2CC(c3ccccc3)=Nc3ccccc3S2)cc1 (stereo unspecified) | 36.2% (inactive)
COc1ccc(-c2nc3c(c(=O)n2C(C)=O)C(c2ccc(Cl)cc2)c2sc4c(Cl)cccc4c2O3)cc1 (stereo unspecified) | -58.6% (active)
FC(F)(F)c1cc(Nc2ccc3cc(OCCCN4CCOCC4)ccc3n2)ccc1Cl | 14.5% (inactive)
CC(C)CCC[C@@H](C)[C@H]1CC[C@H]2[C@@H](Nc3ccc(O)cc3)CCC[C@]12C | 84.8% (inactive)
O=C(N/N=C/c1ccncc1)c1ccc(C(F)(F)F)nc1Nc1cccc(C(F)(F)F)c1 | 11.1% (inactive)
COC(=O)[C@]12CC[C@@H](C)[C@H](C)[C@@H]1C1=CC[C@@H]3[C@@]4(C)C(C=O)=C[C@@](C)(COC(C)=O)[C@@H]4C(=O)C[C@@]3(C)[C@]1(C)CC2 | 5.18% (active)
O=C(Nc1ccccc1)Nc1cccc(Oc2nnc(Cl)c3ccccc23)c1 | 10.6% (inactive)
N#Cc1c(-c2ccccc2)cc(-c2ccc(Nc3nc(Nc4ccc(F)cc4)nc(Nc4ccc(F)cc4)n3)cc2)nc1N | 70.7% (inactive)
CCn1c(C)nc2cc(C(N)=O)ccc21 | 94.6% (inactive)
O=C(/C=C/c1ccco1)c1ccc(Nc2nc(Nc3ccc(F)cc3)nc(Nc3ccc(Cl)cc3)n2)cc1 | 62.5% (inactive)
CC/C=C\C[C@H](O)C/C=C1/C(=O)C=C[C@@H]1C/C=C\CCCC(=O)OC | -56.5% (active)
N#Cc1c(-c2cccc(Cl)c2)cc(-c2cccc(Cl)c2)[nH]c1=O | 67.1% (inactive)
O=C1CC(N2C(=O)/C(=C/C(Cl)=C\c3ccc([N+](=O)[O-])cc3)SC2=S)C(=O)N1c1ccc(O)cc1 (stereo unspecified) | -31.2% (active)
